Here are results for 13 compounds from PubChem BioAssay (NCI).

The panel holds about 83,000 compounds, 20% with a hit somewhere; the sample as a whole holds those more often.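 The test compound was applied at a single concentration to cells in 96-well plates for 48 hours, and percent growth was recorded.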 Unmarked numbers belong to inactive results. Activity calls are given as the source filed them. Rule for the calls: active = growth percent below 10; inactive = the rest.

Some test systems named below: NCI-H23 lung; NCI-H226 lung; NCI-H322M lung; HOP-62 NSCLC; NCI-H460 lung; HOP-92 NSCLC; NCI-H522 lung; A549/ATCC NSCLC; 786-0 renal; COLO 205 colon.
Holding throughout (assay): NCI-60 one-dose screen, 48 h (100 = growth as untreated, 0 = no growth, -100 = all killed)
Common to all, as to conditions: 10 µM unless noted

With `CCc1ncnc2c1ccn2C(C)c1ccc(OC)c(F)c1` (stereo not given), the growth was 38.9% with NCI-H23 lung; 77.2% in the experiment with NCI-H226 lung; 79.7% in the experiment with NCI-H322M lung; 41.3% with HOP-62 NSCLC; 30.8% in the experiment on NCI-H460 lung; 43.2% with HOP-92 NSCLC. The growth is 43.3% in the experiment on NCI-H522 lung, 41.1% in the experiment on A549/ATCC NSCLC, 74.9% in the experiment on 786-0 renal and 26.3% in the experiment with COLO 205 colon.

As for `Nc1cnc(C(=O)NNc2nc3cc(F)ccc3n3cccc23)cn1`, the growth in the experiment on NCI-H23 lung was 44%; in the experiment on NCI-H226 lung, 49.5%; with NCI-H322M lung, 26.3%; with HOP-62 NSCLC, 33%; in the experiment on NCI-H460 lung it was 7.9% (active); with HOP-92 NSCLC, 64.2%. Further, the growth in the experiment with NCI-H522 lung was 16.7%; with A549/ATCC NSCLC, 38.8%; in the experiment with 786-0 renal it was 37.7%; in the experiment on COLO 205 colon, 9.48% (active).

For the compound `O=C(O)CCN1C(=O)/C(=C/C(Cl)=C/c2ccccc2)SC1=S`, the growth in the experiment on NCI-H23 lung was 21.3%; with NCI-H226 lung it was 23.6%; in the experiment on NCI-H322M lung, 61%; with HOP-62 NSCLC it was 53.9%; in the experiment on NCI-H460 lung it was 16.6%; in the experiment with HOP-92 NSCLC, 53.7%. In addition, the growth was 10.6% in the experiment on NCI-H522 lung, 44.8% in the experiment with A549/ATCC NSCLC, 9.92% (active) in the experiment with 786-0 renal and 13% with COLO 205 colon.

Turning to `c1ccc2cc(C[n+]3ccn(CCCCCCCCCCn4cc[n+](Cc5ccc6ccccc6c5)c4)c3)ccc2c1`, the growth in the experiment with NCI-H23 lung was 5.67% (active); with NCI-H226 lung, 39.5%; in the experiment with NCI-H322M lung, 34.5%; in the experiment on HOP-62 NSCLC it was -4.86% (active); with NCI-H460 lung, 11%; in the experiment on HOP-92 NSCLC it was -23.6% (active). Moreover, the growth in the experiment on NCI-H522 lung was -72.3% (active); in the experiment with A549/ATCC NSCLC, 18.5%; in the experiment with 786-0 renal, 35.6%; in the experiment with COLO 205 colon it was -81.1% (active).

For the compound `O=C1c2ccccc2-c2c1c1c(=O)[nH]c3ccccc3c1n2Cc1ccccc1`, the growth in the experiment with NCI-H23 lung is 63.1%; in the experiment with NCI-H226 lung, 29.5%; in the experiment on NCI-H322M lung, 58.4%; with HOP-62 NSCLC, 75.8%; in the experiment with NCI-H460 lung, 58.9%; in the experiment with HOP-92 NSCLC it was 56.4%. For the same compound, the growth in the experiment on NCI-H522 lung is 35%; in the experiment with A549/ATCC NSCLC it was 44.9%; in the experiment with 786-0 renal, 39.7%; with COLO 205 colon, 73.8%.

As to `CCCCNCCCCCNc1cc(OC)cc2cccnc12`, the growth was 101% with NCI-H23 lung; 96.5% with NCI-H226 lung; 106% in the experiment with NCI-H322M lung; 88% in the experiment with HOP-62 NSCLC; 106% in the experiment with NCI-H460 lung; 49.2% in the experiment with HOP-92 NSCLC. Moreover, the growth is 94% in the experiment with NCI-H522 lung, 95.9% in the experiment with A549/ATCC NSCLC, 90.1% in the experiment with 786-0 renal and 93.7% in the experiment on COLO 205 colon.

In the case of `N#Cc1c(-c2ccccc2)cc(-c2ccccc2)n(CCCC(=O)Nc2ccccc2N)c1=O`, the growth in the experiment with NCI-H23 lung was 73.5%; in the experiment on NCI-H226 lung it was 73.9%; with NCI-H322M lung it was 102%; with HOP-62 NSCLC it was 64.7%; with NCI-H460 lung it was 33.5%; with HOP-92 NSCLC, 62.1%. Besides, the growth in the experiment with NCI-H522 lung is 32.4%; in the experiment on A549/ATCC NSCLC, 57.4%; in the experiment on 786-0 renal it was 63.9%; with COLO 205 colon, 92.3%.

With `O=C(Cn1cc(CSc2nc3ccccc3o2)nn1)Nc1ccc(F)cc1F`, the growth is 96% in the experiment with NCI-H23 lung; 86.2% in the experiment with NCI-H226 lung; 104% in the experiment on NCI-H322M lung; 114% in the experiment with HOP-62 NSCLC; 117% in the experiment with NCI-H460 lung; 114% with HOP-92 NSCLC. The growth in the experiment on NCI-H522 lung was 111%; in the experiment with A549/ATCC NSCLC it was 113%; with 786-0 renal it was 119%; in the experiment on COLO 205 colon it was 127%.

Consider `CC(C)c1ccc(C(=O)Nc2nc3ccc(O)c(CN(C)C)c3s2)cc1`, for which the growth is 88.9% in the experiment on NCI-H23 lung; 97.1% in the experiment on NCI-H226 lung; 81.9% in the experiment with NCI-H322M lung; 93.4% in the experiment with HOP-62 NSCLC; 59.5% in the experiment with NCI-H460 lung; 81.7% with HOP-92 NSCLC. The growth in the experiment on NCI-H522 lung was 79.4%; with A549/ATCC NSCLC, 80.6%; in the experiment on 786-0 renal, 89.9%; in the experiment on COLO 205 colon it was 84.7%.

Consider `Oc1c(I)cc(I)cc1CNCc1ccccn1`, for which the growth in the experiment with NCI-H23 lung is 52.4%; with NCI-H226 lung, 62.5%; with NCI-H322M lung, 40.1%; in the experiment on HOP-62 NSCLC, 28.3%; in the experiment on NCI-H460 lung, 19.9%; in the experiment with HOP-92 NSCLC it was 63.2%. Also, the growth with NCI-H522 lung was 4.61% (active); in the experiment on A549/ATCC NSCLC, 23.6%; in the experiment with 786-0 renal, 36.1%; in the experiment with COLO 205 colon, 74.1%.

Turning to `Cn1ccc(=O)c(C(=O)Nc2nsc3ccc([N+](=O)[O-])cc23)c1`, the growth is 91.3% in the experiment with NCI-H23 lung; 76.7% in the experiment on NCI-H226 lung; 45.2% in the experiment with NCI-H322M lung; 96.4% in the experiment with HOP-62 NSCLC; 48.2% in the experiment with NCI-H460 lung; 41.2% in the experiment with HOP-92 NSCLC. Moreover, the growth in the experiment with NCI-H522 lung is 53.3%; in the experiment with A549/ATCC NSCLC, 74.9%; in the experiment with 786-0 renal, 56.2%; in the experiment on COLO 205 colon it was 76.9%.

Turning to `C=C1C(=O)O[C@H]2[C@H]1CC/C(COC(=O)NCc1ccc(Cn3c(=O)sn(CCCCC)c3=O)cc1)=C\CC[C@@]1(C)O[C@@H]21`, the growth in the experiment with NCI-H23 lung is 78.6%; in the experiment on NCI-H226 lung it was 75.4%; in the experiment with NCI-H322M lung, 93.4%; in the experiment on HOP-62 NSCLC it was 81.2%; with NCI-H460 lung, 92.6%; in the experiment with HOP-92 NSCLC it was -15.6% (active). In addition, the growth in the experiment with NCI-H522 lung was -68.6% (active); with A549/ATCC NSCLC, 89.3%; with 786-0 renal it was 32.1%; with COLO 205 colon, -20.8% (active).

As to `Cc1ccc(C2=Nc3c(N)ncnc3NC(c3cccc(Nc4ccnc5cc(C(F)(F)F)ccc45)c3)C2)cc1` (stereo not given), the growth in the experiment with NCI-H23 lung is 44.3%; in the experiment with NCI-H226 lung, 59.8%; in the experiment with NCI-H322M lung it was 67.2%; with HOP-62 NSCLC it was 41.1%; with NCI-H460 lung it was 21.2%; in the experiment with HOP-92 NSCLC, 2.86% (active). The growth is 30.6% in the experiment on NCI-H522 lung, 24.6% with A549/ATCC NSCLC, 42.6% in the experiment with 786-0 renal and 9.89% (active) with COLO 205 colon.
